Screening data deposited in PubChem BioAssay by National Center for Advancing Translational Sciences (NCATS).
An excerpt weighted towards active compounds, which were near 9% of everything screened.
12-LOX inh = Primary qHTS assay for inhibitors of human arachidonate 12S-lipoxygenase (ALOX12): Round 2 | purified 12hLO, xylenol orange hydroperoxide absorbance | Potency, µM (titrated, usually from 108 µM), without a hit: at the top dose activity change, negative = inhibition, usual class: inhibitors | actives 1.1% (n = 580,000); note: % is set by controls: 0 for no effect and ±100 for the full control effect
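Purified human 12hLO (150 nM final) in 25 mM Hepes, 0.01% Triton X-100, pH 7.0 was preincubated 15 min at room temperature with compound. Then 40 uM arachidonic acid was added, 30 min. Hydroperoxide was read by Fe-XO absorbance ratio 573/405 nm.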
JMJD2A Tudor = qHTS Assay for Inhibitors of JMJD2A-Tudor Domain | Lysine-specific demethylase 4A (Homo sapiens), O75164 | AlphaScreen JMJD2A-Tudor / H3K4me3 peptide binding | Potency, µM (top dose mostly 114 µM), inactives show top-dose activity change, negative = inhibition, hits mostly inhibitors | actives 4.4% (n = 390,000); note: % is set by controls: 0 for no effect and ±100 for the full control effect; nearly all actives have a fitted effect of over 50% in size
BAZ2B inh = qHTS Assay for Inhibitors of BAZ2B; AID 504333, 2011; Potency, µM (titrated, usually from 114 µM), for the others: at the highest dose activity change, negative = inhibition, most hits filed as inhibitors; AlphaScreen BAZ2B-H3K14Ac peptide displacement; Bromodomain adjacent to zinc finger domain protein 2B (Homo sapiens), Q9UIF8; actives 4.4% (n = 360,000); note: % is set by controls: 0 for no effect and ±100 for the full control effect; nearly all actives have a fitted effect of over 60% in size
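BAZ2B 50 nM plus b-H3(5-23)K14Ac 50 nM, PBS pH 7.4/0.01% Tween-20, 30 min RT; compound added (max 110 uM), 30 min RT; streptavidin donor/Ni-chelate acceptor beads 10 ug/mL final, 20 min dark; AlphaScreen read.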
G9a block = qHTS Assay for Inhibitors of Histone Lysine Methyltransferase G9a; G9a H3K9 monomethylation, AlphaScreen, 2 h; Potency, µM (doses to about 102 µM), for the others: at the highest dose activity, negative = inhibition, hits mostly inhibitors; actives 8.8% (n = 350,000); note: % is set by controls: 0 for no effect and ±100 for the full control effect; nearly all actives have a fitted effect of over 75% in size
Target sequence (Q96KQ7 913-1193 limits assumed): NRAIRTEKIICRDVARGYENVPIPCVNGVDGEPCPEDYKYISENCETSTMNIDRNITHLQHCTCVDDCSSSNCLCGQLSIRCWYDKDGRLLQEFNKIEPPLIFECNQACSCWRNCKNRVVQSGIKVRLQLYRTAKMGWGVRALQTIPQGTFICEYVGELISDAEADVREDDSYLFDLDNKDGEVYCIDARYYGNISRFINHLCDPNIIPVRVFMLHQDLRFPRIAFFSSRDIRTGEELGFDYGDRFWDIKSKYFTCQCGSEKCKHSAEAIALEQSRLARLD
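Quantitative HTS format: methyltransferase activity on a biotin-tagged H3K9 peptide is measured by AlphaScreen, using a rabbit anti-monomethyl-H3K9 antibody with streptavidin donor and anti-IgG acceptor beads. Final levels are 20 nM enzyme, 500 nM peptide, 20 uM SAM; 2 h RT.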
PLK1 PBD block = qHTS for Inhibitors of PLK1-PDB (polo-like kinase 1 - polo-box domain): Primary Screen; actives 2.8% (n = 360,000); Serine/threonine-protein kinase PLK1 (Homo sapiens), P53350; Potency, µM, without a hit: max response, negative = inhibition, hits mostly inhibitors; Plk1 PBD binding of FITC phosphopeptide, fluorescence polarization; note: series mostly up to about 57 µM; % is set by controls: 0 for no effect and ±100 for the full control effect; nearly all actives have a fitted effect of over 65% in size
HP1b binding inh = HTS for Inhibitors of HP1-beta Chromodomain Interactions with Methylated Histone Tails. Chromobox protein homolog 1 (Homo sapiens), P83916. AlphaScreen HP1-beta / biotin-H3K9me3 peptide binding. Potency, µM (titrated, usually from 114 µM), without a hit: at the top dose activity change, negative = inhibition, most hits filed as inhibitors. actives 0.56% (n = 390,000). AID 540317, 2011; note: nearly all actives have a fitted effect of over 70% in size
Target sequence (P83916 whole entry, looked up): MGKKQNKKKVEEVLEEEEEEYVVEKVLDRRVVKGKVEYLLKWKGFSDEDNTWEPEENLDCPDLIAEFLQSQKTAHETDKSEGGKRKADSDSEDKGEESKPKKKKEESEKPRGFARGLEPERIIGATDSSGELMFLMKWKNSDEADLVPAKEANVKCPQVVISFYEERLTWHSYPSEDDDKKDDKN
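HP1-beta protein (50 nM final) preincubated 30 min at room temperature with biotinylated H3(1-18)K9me3 peptide (50 nM) in PBS pH 7.4, 0.01% Tween-20, then compound added for 30 min. AlphaScreen streptavidin donor/nickel chelate acceptor beads (10 ug/mL final), 30 min dark, luminescence read.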
Active calls of the source: *; ? = inconclusive; · = no result shown; [ ] = dose if it differs, or a comment. Calls come from the whole dose curve; as a rule, active = well fitted curve in the direction sought with a large enough effect; inconclusive = small, poorly fitted or top-dose-only effect, or another doubt; inactive = no such curve, though single readings can be large; an effect the other way counts as inactive or inconclusive. Potency is the fitted concentration of half-maximal effect.

SMILES	12-LOX inh	JMJD2A Tudor	BAZ2B inh	G9a block	PLK1 PBD block	HP1b binding inh
O=C(NNS(=O)(=O)c1ccc(C(=O)NC2CCCC2)cc1)c1ccncc1	-16%	1.3µM*	-30%	50µM*	?	20%
CCOc1cc(CNc2ccc(N3CCOCC3)cc2)cc(Br)c1OCC	32µM*	20µM*	18µM*	25µM*	-7%	45µM*
CN(C)c1ccc(NC(N)=S)cc1	?	-32%	?	10µM*	-11%	-1%
CC(C)(C)n1nnnc1C(c1cccnc1)N(Cc1ccccc1)Cc1ccco1 (configuration not stated)	328%	-21%	-5%	34%[12.7 µM]	-4%	7%
CCOc1ccccc1N1CCN(Cc2ccc(OC)c(OC)c2OC)CC1	?	4µM*	?	?	-7%	?
O=C(/C=C\c1ccco1)Oc1cccc2cccnc12	0%	?	32µM*	-47%	-12%	-12%
Cn1c(CN2CCCC2)nc2cc(NC(=O)COc3ccc(Cl)cc3)ccc21	-9%	-29%	-2%	22%[59 µM]	0%	27%
NC(=S)N/N=C1\c2ccccc2-c2c(C(=O)O)cccc21	32µM*	-12%	-10%	28µM*	?	-1%
COc1ccc(Nc2nc(C(=O)OCC(=O)c3ccccc3)cs2)cc1	-7%	·	·	·	·	·
COc1ccc(NC(=O)N2CCC(c3nc4ccccc4[nH]3)CC2)cc1	-8%	1%	3%	40µM*	-9%	46%
O=S(=O)(c1ccc(-c2ccon2)s1)N1CCN(c2ccncc2)CC1	·	-4%	16%	-27%	-3%	22%
COc1ccc(-n2nnnc2C(C)(C)N2CCOCC2)cc1	-2%	·	·	·	·	·
Cc1ccc(CNC(=O)C2CCN(S(=O)(=O)N3CC(C)CC(C)C3)CC2)cc1 (configuration not stated)	5%	-12%	-11%	-5%	-8%	18%
Cc1ccccc1C(=O)NCC(=O)NNC(=S)NC(=O)c1ccccc1C	-23%	?	-2%	10µM*	-8%	40%
Cc1[nH]nc2c1C(c1ccoc1)C(C#N)=C(N)O2 (configuration not stated)	0%	-14%	10%	?	-21%	32%
COc1ccc(-c2cccc3c2NC(=O)C3=O)cc1OC	-1%	?	·	·	27µM*	10%
CC(C)CCn1c(O)c(N=Nc2ccccn2)c2ccccc21	3%	-9%	-1%	32%[59 µM]	-5%	64%
O=C(c1ccc2[nH]c3c(c2c1)CCCC3)N1CCN(c2ccc(F)cc2)CC1	-4%	32µM*	40µM*	?	14%	?
Cc1ccccc1NC(=S)NCCC(c1ccccc1)c1ccccc1	32µM*	?	-32%	-26%[59 µM]	-8%	-18%
Cc1c(C(=O)NCCN2CCOCC2)oc2ccc(Br)cc12	3%	-10%	50µM*	18%[0.501 µM]	-1%	?
Cc1ccc(OCC(=O)N(C)CC(=O)NCc2ccco2)c(Br)c1	?	35µM*	50µM*	56µM*	?	?
CN(C)S(=O)(=O)c1cccc(NC(=S)NCCCn2ccnc2)c1	0%	-4%[57.1 µM]	79µM*	-1%	-25%	14%
COc1ccc(C2(C(=O)N3CCCCCCNC(=O)CC3)CC2)cc1	44%	·	·	·	·	·
O/C=c1\ccc2cccc3nc(C(F)(F)F)nc1c23	0%	89µM*	?	-48%[2.33 µM]	?	-8%
Nc1ccc(CN2CCCCCC2)cc1	0%	-28%	19%	10%[59 µM]	-8%	17%
CN(C)c1ccc(CNC(=O)CCc2ccc(S(=O)(=O)N3CCCCCC3)cc2)cc1	-17%	50µM*	45µM*	28µM*	-8%	-22%
COc1ccc(Br)c(C(=O)OCC(=O)NC2CCCCCC2)c1	-2%	31%	13%	31%[12.7 µM]	-7%	84%
Cc1ccc(CNc2ccc(N3CCOCC3)cc2)cc1	?	45µM*	32µM*	28µM*	-9%	?
